{"source": "paper PMC7862700", "about": "“An all-to-all approach to the identification of sequence-specific readers for epigenetic DNA modifications on cytosine”", "assay_in_all_cases": "DAPPL (digital affinity profiling via proximity ligation, sequencing); 10 mM Tris-HCl pH 7.5, 50 mM NaCl, 1 mM DTT, 4% glycerol, room temperature, 30 min; GST-TFs on glutathione beads, 16-mer random dsDNA library, 0.1% formaldehyde crosslink after washing; high values mean tight binding", "settings_in_all_cases": "protein: recombinant; tags: N-terminal GST; dsDNA, one strand shown", "key": {"ETV1": {"molecular_target": "ETV1 (Homo sapiens, UniProt P50549 1-477)", "sequence (P50549 whole entry, the tested form may be a part)": "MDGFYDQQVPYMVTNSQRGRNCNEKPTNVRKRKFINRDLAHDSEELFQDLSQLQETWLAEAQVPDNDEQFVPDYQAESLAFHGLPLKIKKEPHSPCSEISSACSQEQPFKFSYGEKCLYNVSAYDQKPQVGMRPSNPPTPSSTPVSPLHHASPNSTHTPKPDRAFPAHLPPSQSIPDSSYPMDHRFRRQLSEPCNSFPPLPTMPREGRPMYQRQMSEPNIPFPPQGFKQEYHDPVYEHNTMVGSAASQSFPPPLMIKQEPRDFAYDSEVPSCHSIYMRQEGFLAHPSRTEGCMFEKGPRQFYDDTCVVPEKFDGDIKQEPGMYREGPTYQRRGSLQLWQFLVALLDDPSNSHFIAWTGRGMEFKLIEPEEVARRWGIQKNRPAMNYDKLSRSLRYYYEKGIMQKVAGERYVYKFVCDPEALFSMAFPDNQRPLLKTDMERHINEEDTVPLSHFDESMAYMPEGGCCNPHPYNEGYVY", "outline": "(§1)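 Human transcription factors fused to GST were expressed in yeast, captured on glutathione beads, given DNA barcodes and pooled with a GST-only negative control. Pools were incubated with 200 nmole of a 16-mer random double-stranded DNA library in Tris/NaCl/DTT/glycerol buffer at room temperature for 30 min. They were then washed, crosslinked with 0.1% formaldehyde, proximity-ligated (BsaI/T4 ligase, 1 h, 37 °C), PCR-amplified and sequenced on an Illumina NextSeq500. Binding signal is each 6-mer's read frequency for a factor divided by its frequency for the GST control.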"}, "ERF": {"molecular_target": "T1, ERF (Homo sapiens, UniProt P50548 1-548)", "T1 sequence": "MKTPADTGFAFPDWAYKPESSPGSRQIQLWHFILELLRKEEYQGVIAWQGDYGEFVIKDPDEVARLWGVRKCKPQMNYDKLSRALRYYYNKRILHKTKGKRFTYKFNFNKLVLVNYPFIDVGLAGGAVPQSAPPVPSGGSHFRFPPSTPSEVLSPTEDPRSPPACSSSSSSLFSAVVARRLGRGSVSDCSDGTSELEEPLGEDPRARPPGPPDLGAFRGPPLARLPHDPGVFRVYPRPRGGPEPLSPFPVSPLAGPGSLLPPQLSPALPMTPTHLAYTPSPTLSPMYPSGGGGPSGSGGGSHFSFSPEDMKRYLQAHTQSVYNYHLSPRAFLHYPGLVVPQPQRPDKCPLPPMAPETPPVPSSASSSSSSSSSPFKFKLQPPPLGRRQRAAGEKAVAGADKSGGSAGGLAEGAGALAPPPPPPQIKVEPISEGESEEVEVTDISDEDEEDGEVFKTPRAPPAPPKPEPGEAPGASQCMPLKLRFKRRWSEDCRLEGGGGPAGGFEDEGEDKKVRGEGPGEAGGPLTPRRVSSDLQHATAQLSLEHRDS", "outline": "as §1"}, "ETV3L": {"molecular_target": "T2, ETV3L (Homo sapiens, UniProt Q6ZN32 1-361)", "T2 sequence": "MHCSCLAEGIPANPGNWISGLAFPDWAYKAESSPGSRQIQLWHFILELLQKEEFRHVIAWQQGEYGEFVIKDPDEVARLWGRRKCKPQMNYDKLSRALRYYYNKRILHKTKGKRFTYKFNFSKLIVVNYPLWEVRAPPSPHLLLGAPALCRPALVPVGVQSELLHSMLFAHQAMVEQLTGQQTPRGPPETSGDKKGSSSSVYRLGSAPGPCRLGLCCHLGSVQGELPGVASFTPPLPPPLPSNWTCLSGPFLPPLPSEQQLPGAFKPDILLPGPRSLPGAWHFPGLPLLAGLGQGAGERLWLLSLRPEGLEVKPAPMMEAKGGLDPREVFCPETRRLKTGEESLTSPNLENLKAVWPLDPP", "outline": "as §1"}, "ETS2": {"molecular_target": "T3, ETS2 (Homo sapiens, UniProt P15036 1-469)", "T3 sequence": "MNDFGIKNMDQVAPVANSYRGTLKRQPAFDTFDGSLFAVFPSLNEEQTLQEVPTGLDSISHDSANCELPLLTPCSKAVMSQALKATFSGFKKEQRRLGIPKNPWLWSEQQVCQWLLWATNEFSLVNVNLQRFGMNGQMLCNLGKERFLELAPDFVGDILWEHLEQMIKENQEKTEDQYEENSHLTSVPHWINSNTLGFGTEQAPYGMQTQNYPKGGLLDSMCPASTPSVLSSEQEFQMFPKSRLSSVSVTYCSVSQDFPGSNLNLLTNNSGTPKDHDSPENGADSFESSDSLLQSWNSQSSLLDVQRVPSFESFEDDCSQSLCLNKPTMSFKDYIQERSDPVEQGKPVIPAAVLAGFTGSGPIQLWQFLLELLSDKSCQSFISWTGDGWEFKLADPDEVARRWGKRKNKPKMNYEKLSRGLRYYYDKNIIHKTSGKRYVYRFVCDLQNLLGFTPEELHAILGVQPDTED", "outline": "as §1"}, "SPDEF": {"molecular_target": "T4, SPDEF (Homo sapiens, UniProt O95238 1-335)", "T4 sequence": "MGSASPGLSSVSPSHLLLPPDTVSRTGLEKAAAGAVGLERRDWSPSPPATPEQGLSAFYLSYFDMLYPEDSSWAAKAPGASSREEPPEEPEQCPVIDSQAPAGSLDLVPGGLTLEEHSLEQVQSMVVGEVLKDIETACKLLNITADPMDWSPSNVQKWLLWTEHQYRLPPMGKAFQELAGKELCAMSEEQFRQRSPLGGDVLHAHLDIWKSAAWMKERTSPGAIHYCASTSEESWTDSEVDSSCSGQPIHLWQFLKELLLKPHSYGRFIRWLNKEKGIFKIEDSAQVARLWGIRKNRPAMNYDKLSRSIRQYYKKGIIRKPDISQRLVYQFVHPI", "outline": "as §1"}, "ETV7": {"molecular_target": "T5, ETV7 (Homo sapiens, UniProt Q9Y603 1-341)", "T5 sequence": "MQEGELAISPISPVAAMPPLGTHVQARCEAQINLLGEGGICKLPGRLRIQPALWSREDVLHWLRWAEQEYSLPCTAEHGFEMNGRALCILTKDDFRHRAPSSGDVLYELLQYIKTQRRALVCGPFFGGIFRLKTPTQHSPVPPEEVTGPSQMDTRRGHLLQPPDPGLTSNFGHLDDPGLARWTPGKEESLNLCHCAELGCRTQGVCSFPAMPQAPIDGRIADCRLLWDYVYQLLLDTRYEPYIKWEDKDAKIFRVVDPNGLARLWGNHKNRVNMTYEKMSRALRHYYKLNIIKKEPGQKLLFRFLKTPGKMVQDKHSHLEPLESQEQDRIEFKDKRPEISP", "outline": "as §1"}, "ELF5": {"molecular_target": "T6, ELF5 (Homo sapiens, UniProt Q9UKW6-2 1-255)", "T6 sequence": "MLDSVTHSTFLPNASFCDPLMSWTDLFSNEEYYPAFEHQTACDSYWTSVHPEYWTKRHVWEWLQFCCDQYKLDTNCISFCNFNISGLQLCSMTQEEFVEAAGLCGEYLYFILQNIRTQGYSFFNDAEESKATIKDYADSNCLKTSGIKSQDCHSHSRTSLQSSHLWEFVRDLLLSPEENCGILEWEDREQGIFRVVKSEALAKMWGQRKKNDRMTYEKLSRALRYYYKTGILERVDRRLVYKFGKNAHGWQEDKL", "outline": "as §1"}, "ETV3": {"molecular_target": "T7, ETV3 (Homo sapiens, UniProt P41162-2 1-143)", "T7 sequence": "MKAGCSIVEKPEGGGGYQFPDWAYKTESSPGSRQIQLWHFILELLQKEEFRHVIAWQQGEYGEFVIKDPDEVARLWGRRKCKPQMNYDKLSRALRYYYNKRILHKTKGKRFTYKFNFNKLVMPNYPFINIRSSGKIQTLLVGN", "outline": "as §1"}, "ETV6": {"molecular_target": "ETV6 (Homo sapiens, UniProt P41212 1-452)", "sequence (P41212 whole entry)": "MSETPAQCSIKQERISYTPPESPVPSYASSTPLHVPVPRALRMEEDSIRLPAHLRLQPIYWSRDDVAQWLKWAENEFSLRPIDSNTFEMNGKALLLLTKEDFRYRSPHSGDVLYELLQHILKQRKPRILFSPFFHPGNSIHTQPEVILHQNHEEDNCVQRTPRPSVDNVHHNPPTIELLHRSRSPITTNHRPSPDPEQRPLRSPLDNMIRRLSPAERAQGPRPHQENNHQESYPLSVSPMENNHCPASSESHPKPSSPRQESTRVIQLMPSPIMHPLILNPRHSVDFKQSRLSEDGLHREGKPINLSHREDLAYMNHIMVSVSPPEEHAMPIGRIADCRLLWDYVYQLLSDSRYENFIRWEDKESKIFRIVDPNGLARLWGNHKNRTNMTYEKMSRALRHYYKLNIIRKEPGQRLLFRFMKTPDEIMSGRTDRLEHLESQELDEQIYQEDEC", "outline": "as §1"}}, "data": [{"sequence": "CGTATA", "values": [{"measurement": "binding signal", "setting": "ETV1", "result": "1.19 fold enrichment (6-mer frequency, TF over GST control)"}, {"measurement": "binding signal", "setting": "ERF", "result": "1.13 fold enrichment (6-mer frequency, TF over GST control)"}, {"measurement": "binding signal", "setting": "ETV3L", "result": "1.1 fold enrichment (6-mer frequency, TF over GST control)"}, {"measurement": "binding signal", "setting": "ETS2", "result": "1.11 fold enrichment (6-mer frequency, TF over GST control)"}, {"measurement": "binding signal", "setting": "SPDEF", "result": "1.21 fold enrichment (6-mer frequency, TF over GST control)"}, {"measurement": "binding signal", "setting": "ETV7", "result": "1.15 fold enrichment (6-mer frequency, TF over GST control)"}, {"measurement": "binding signal", "setting": "ELF5", "result": "1.16 fold enrichment (6-mer frequency, TF over GST control)"}, {"measurement": "binding signal", "setting": "ETV3", "result": "1.18 fold enrichment (6-mer frequency, TF over GST control)"}, {"measurement": "binding signal", "setting": "ETV6", "result": "1.08 fold enrichment (6-mer frequency, TF over GST control)"}]}]}
